Results on 40 molecules are retold here after ChEMBL document CHEMBL3433997, “St. Jude Leishmania screening dataset” (2016).

Solute carrier family 2, facilitated glucose transporter member 1 (Homo sapiens), sequence (P11166 whole entry): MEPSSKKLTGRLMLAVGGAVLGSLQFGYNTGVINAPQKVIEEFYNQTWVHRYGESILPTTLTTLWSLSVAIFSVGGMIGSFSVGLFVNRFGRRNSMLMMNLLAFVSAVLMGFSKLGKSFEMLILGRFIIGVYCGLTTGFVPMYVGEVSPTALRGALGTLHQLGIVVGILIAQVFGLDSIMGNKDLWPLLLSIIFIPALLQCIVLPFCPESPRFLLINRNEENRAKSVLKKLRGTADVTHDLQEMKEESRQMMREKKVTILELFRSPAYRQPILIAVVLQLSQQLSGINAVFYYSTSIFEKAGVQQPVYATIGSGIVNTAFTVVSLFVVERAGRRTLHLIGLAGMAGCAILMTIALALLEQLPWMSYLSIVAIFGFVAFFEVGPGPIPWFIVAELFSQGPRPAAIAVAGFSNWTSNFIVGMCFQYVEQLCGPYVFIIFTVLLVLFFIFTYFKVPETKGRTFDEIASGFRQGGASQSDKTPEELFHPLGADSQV

One assay concerns the target Solute carrier family 2, facilitated glucose transporter member 1 (Homo sapiens) (UniProt P11166). The assay is described as follows: ST_JUDE_LEISH: Cytotoxicity at 2uM final concentration against transgenic Leishmania Mexicana promastigotes LmGLUT1 that are glucose transport deficient and complemented with the human glucose transporter GLUT1. Activity is measured by DNA content using SYBR green in vitro. It is filed as functional.
For `COc1ccc2ncc(F)c(CCN3CC[C@@H](CNCc4nc5c(cc4C)SCC(=O)N5)C3)c2n1`, the inhibition was 3.29%.

As for `CCCCOc1ccc(/C=C/c2ccc(-c3c(C)[nH]c(C)c(Cl)c3=O)s2)cc1`, the inhibition was -1.17%.

For `Ic1cc(Nc2ncnc3ccsc23)ccc1OCc1ccccc1`, the inhibition turned out to be 0.8%.

As for `O=C(Nc1cc(F)cc(-c2cccnc2)c1)c1ccc2c(=O)n(Cc3ccccc3)cnc2c1`, the inhibition turned out to be 0.81%.

As for `CC(CNc1nc(NCC(c2ccccc2)c2ccccc2)c2nc[nH]c2n1)c1ccccc1` (stereo not given), the inhibition came to 3.92%.

Regarding `CCOC(=O)C1CCN(CCCNC(=O)/C(=C/C=C/c2cc3cc(Cl)c(Cl)cc3[nH]2)OC)CC1`, the inhibition was -1.12%.

Take `O=S(=O)(c1csc2ccccc12)N(CCC(O)(C(F)(F)F)C(F)(F)F)Cc1cccc(O)c1`: the inhibition is -1.82%.

Turning to `CCN(CC)CCCC(C)Nc1ccnc2ccc(-c3ccccc3)cc12` (stereo not given), the inhibition was -0.2%.

Consider `CN1CCC(C(=O)N(Cc2ccc(-c3ccc(CNCCc4ccc(S(C)(=O)=O)cc4)cn3)cc2)Cc2cccc(F)c2)CC1`, for which the inhibition came to 1.69%.

`CCOC(=O)c1cn(CC)c2cc(F)c(OC3CC4CCC3(C)C4(C)C)cc2c1=O` (stereo not given): the inhibition was -1.86%.

Take `CC(=NNc1nc2ccccc2s1)c1ccccn1`: the inhibition was 7.41%.

`CC=CC(=O)N1CCN(c2nccc(-c3ccc(C(C)(C)C)cc3)n2)CC1`: the inhibition worked out at 8.6%.

On to `COc1cccc(OCC2CCCN(CCCCNC(=O)c3ccc(NC(=O)c4ccc(Cl)cc4)cc3)C2)c1` (stereo not given), for which the inhibition is -2.42%.

Take `Fc1cccc(COc2ccc(Nc3ncnc4ccc(C#C[C@H]5CCCN5)cc34)cc2Cl)c1`: the inhibition was determined as 1.39%.

For the molecule `CC(C)CNCc1cccc(-c2cccc(CN(CCCN3CCN(C)CC3)C(=O)Nc3ccccc3)c2)c1`, the inhibition turned out to be 0.02%.

Take `CC(=O)Nc1ccc(C(=O)Nc2cccc(-c3ccc(-c4nc5ccccc5[nH]4)s3)c2)cn1`: the inhibition worked out at 4.38%.

In the case of `CC(=O)Nc1ccc(CN2CCC(NC(=O)c3ccc(-c4cccc(C(F)(F)F)c4)s3)CC2)cc1`, the inhibition worked out at 0.69%.

For the molecule `CCN1CCC(N(Cc2ccc(-c3ccc(C(F)(F)F)cc3)cc2)C(=O)Cn2c(CCc3cccc(F)c3F)cc(=O)c3ccc(OCc4ccccc4)cc32)CC1`, the inhibition turned out to be 3.79%.

On to `COCCn1c(Sc2ncnc3sccc23)nc2ccccc21`, for which the inhibition came out at 0.98%.

On to `CCN(CC)CCN(Cc1ccc(-c2ccc(C(F)(F)F)cc2)cc1)C(=O)Cn1c(CCc2cccc(C#N)c2)nc(=O)c2ccccc21`, for which the inhibition amounted to 2.68%.

Consider `Cn1nccc1C(=O)NCCNCc1ccc(-c2ccc(-c3nc4cc(C(F)(F)F)ccc4[nH]3)cc2)cc1`, for which the inhibition amounted to 6.01%.

As to `O=C(/C=C/c1ccc(Cl)c(Cl)c1)NCCCCCN1CCC(NC(=O)Nc2ccc(Cl)cc2Cl)CC1`, the inhibition is -0.07%.

`CCCCN(CCCC)CCCN(CCCN(CCCC)CCCC)c1cc(C)nc(Nc2ccc3cc(Br)ccc3c2)n1`: the inhibition came out at 12%.

Regarding `O=C(Nc1ccccc1)N(Cc1cccc(-c2cccc(CNCc3ccc4c(c3)OCO4)c2)c1)C1CCN(Cc2ccccc2)CC1`, the inhibition was 0.53%.

As to `O=C1c2ccccc2C(=O)N1c1ccc(S(=O)(=O)N2CCOCC2)cc1`, the inhibition was 8.7%.

Take `Cn1nc(-c2ccc(CN[C@@H]3CCc4ccc(O)cc43)cc2)c2cnc(NCCCN3CCCC3)nc21`: the inhibition worked out at 1.97%.

Regarding `Cc1cc(N[C@@H](Cc2ccccc2)C(=O)NCc2cccc(F)c2)nc(NCCCOC(C)C)n1`, the inhibition came to 0.45%.

Turning to `Nc1nc(N)c2c(ccc3c2ccn3Cc2cccc3ccccc23)n1`, the inhibition came to 97.3%.

Consider `CCCCNCc1ccc(-c2nc(CN(CCCn3ccnc3)C(=O)Nc3ccc(CC)cc3)cs2)cc1`, for which the inhibition worked out at 7.74%.

In the case of `CN(CCN(C)C(=O)NCc1ccccc1)C(=O)NCc1ccccc1`, the inhibition is 3.05%.

As to `CCCCCC(C)c1cc(O)c2c(c1)OC(C)(C)C=C2C1=CCN(Cc2ccccc2)CC1` (stereo not given), the inhibition is 3.67%.

For the molecule `O=C(/C=C/c1ccc(C(F)(F)F)cc1)NCCCCCN1CCCN(C(=O)Nc2ccc(Cl)cc2)CC1`, the inhibition was 5.01%.

Consider `CN1CCN(Cc2ccc(-c3cccc(-c4nc5ccccc5[nH]4)c3)cc2)CC1`, for which the inhibition was found to be 1.13%.

As to `CC(C)(C)c1ccc2[nH]c(-c3ccc(C(=O)NC4CCN(Cc5ccccc5)CC4)s3)nc2c1`, the inhibition came to 3.39%.

As for `O=C(Nc1cccc(OC2CCN(Cc3ccc(F)cc3)CC2)c1)c1ccc(C(F)(F)F)cc1`, the inhibition stood at 0.28%.

As to `CS(=O)(=O)N1CC2(CCN(CCC(NC(=O)/C=C/c3ccccc3)c3ccc(Cl)c(Cl)c3)CC2)c2ccccc21` (stereo not given), the inhibition was found to be 2.11%.

`CC(C)(C)c1ccccc1OCCCON1C(=N)N=C(N)NC1(C)C`: the inhibition turned out to be 38%.

Consider `Cc1cccc2nc(-c3ccc(-c4ccc(CNCc5cccc(N)c5)cc4)cc3)[nH]c12`, for which the inhibition was 24.1%.

`CCCCN(Cc1cc(Cl)c(OCC)c(OC)c1)c1ccc(C(O)(C(F)(F)F)C(F)(F)F)cc1`: the inhibition was -0.54%.

With `CCc1c(CCNCCCCCCNCc2ccc3c(c2CC)OCO3)ccc(OC)c1OC`, the inhibition was determined as 10.6%.

A further assay concerns the target Hexose transporter 1 (Plasmodium falciparum) (UniProt O97467). The assay is described as follows: ST_JUDE_LEISH: Cytotoxicity at 2uM final concentration against transgenic Leishmania Mexicana promastigotes LmPfHT that are glucose transport deficient and complemented with the Plasmodium falciparum hexose transporter. Activity is measured by DNA content using SYBR green in vitro. It is filed as functional.
For `COc1ccc2ncc(F)c(CCN3CC[C@@H](CNCc4nc5c(cc4C)SCC(=O)N5)C3)c2n1`, the inhibition turned out to be 3.35%.

Take `CCCCOc1ccc(/C=C/c2ccc(-c3c(C)[nH]c(C)c(Cl)c3=O)s2)cc1`: the inhibition was 2.35%.

For the molecule `Ic1cc(Nc2ncnc3ccsc23)ccc1OCc1ccccc1`, the inhibition is 0.85%.

In the case of `O=C(Nc1cc(F)cc(-c2cccnc2)c1)c1ccc2c(=O)n(Cc3ccccc3)cnc2c1`, the inhibition was found to be 1.52%.

With `CC(CNc1nc(NCC(c2ccccc2)c2ccccc2)c2nc[nH]c2n1)c1ccccc1` (stereo not given), the inhibition was determined as 5%.

As to `CCOC(=O)C1CCN(CCCNC(=O)/C(=C/C=C/c2cc3cc(Cl)c(Cl)cc3[nH]2)OC)CC1`, the inhibition is 4.1%.

As to `O=S(=O)(c1csc2ccccc12)N(CCC(O)(C(F)(F)F)C(F)(F)F)Cc1cccc(O)c1`, the inhibition is -2.19%.

Regarding `CCN(CC)CCCC(C)Nc1ccnc2ccc(-c3ccccc3)cc12` (stereo not given), the inhibition is -0.17%.

Take `CN1CCC(C(=O)N(Cc2ccc(-c3ccc(CNCCc4ccc(S(C)(=O)=O)cc4)cn3)cc2)Cc2cccc(F)c2)CC1`: the inhibition stood at 0.58%.

Regarding `CCOC(=O)c1cn(CC)c2cc(F)c(OC3CC4CCC3(C)C4(C)C)cc2c1=O` (stereo not given), the inhibition was -1.79%.

Consider `CC(=NNc1nc2ccccc2s1)c1ccccn1`, for which the inhibition amounted to 17.9%.

For `CC=CC(=O)N1CCN(c2nccc(-c3ccc(C(C)(C)C)cc3)n2)CC1`, the inhibition was determined as 9.97%.

On to `COc1cccc(OCC2CCCN(CCCCNC(=O)c3ccc(NC(=O)c4ccc(Cl)cc4)cc3)C2)c1` (stereo not given), for which the inhibition came to 1.68%.

Regarding `Fc1cccc(COc2ccc(Nc3ncnc4ccc(C#C[C@H]5CCCN5)cc34)cc2Cl)c1`, the inhibition is 1.5%.

Take `CC(C)CNCc1cccc(-c2cccc(CN(CCCN3CCN(C)CC3)C(=O)Nc3ccccc3)c2)c1`: the inhibition is -1.73%.

As to `CC(=O)Nc1ccc(C(=O)Nc2cccc(-c3ccc(-c4nc5ccccc5[nH]4)s3)c2)cn1`, the inhibition was found to be 1.07%.

On to `CC(=O)Nc1ccc(CN2CCC(NC(=O)c3ccc(-c4cccc(C(F)(F)F)c4)s3)CC2)cc1`, for which the inhibition came out at 0.42%.

Take `CCN1CCC(N(Cc2ccc(-c3ccc(C(F)(F)F)cc3)cc2)C(=O)Cn2c(CCc3cccc(F)c3F)cc(=O)c3ccc(OCc4ccccc4)cc32)CC1`: the inhibition worked out at 3.24%.

In the case of `COCCn1c(Sc2ncnc3sccc23)nc2ccccc21`, the inhibition turned out to be 2.13%.

As to `CCN(CC)CCN(Cc1ccc(-c2ccc(C(F)(F)F)cc2)cc1)C(=O)Cn1c(CCc2cccc(C#N)c2)nc(=O)c2ccccc21`, the inhibition was determined as 1.83%.

As to `Cn1nccc1C(=O)NCCNCc1ccc(-c2ccc(-c3nc4cc(C(F)(F)F)ccc4[nH]3)cc2)cc1`, the inhibition came to 0.59%.

As for `O=C(/C=C/c1ccc(Cl)c(Cl)c1)NCCCCCN1CCC(NC(=O)Nc2ccc(Cl)cc2Cl)CC1`, the inhibition is -0.77%.

As for `CCCCN(CCCC)CCCN(CCCN(CCCC)CCCC)c1cc(C)nc(Nc2ccc3cc(Br)ccc3c2)n1`, the inhibition was determined as 10.1%.

For `O=C(Nc1ccccc1)N(Cc1cccc(-c2cccc(CNCc3ccc4c(c3)OCO4)c2)c1)C1CCN(Cc2ccccc2)CC1`, the inhibition came out at 1.69%.

For the molecule `O=C1c2ccccc2C(=O)N1c1ccc(S(=O)(=O)N2CCOCC2)cc1`, the inhibition was found to be 6.66%.

With `Cn1nc(-c2ccc(CN[C@@H]3CCc4ccc(O)cc43)cc2)c2cnc(NCCCN3CCCC3)nc21`, the inhibition amounted to 0.42%.

For the molecule `Cc1cc(N[C@@H](Cc2ccccc2)C(=O)NCc2cccc(F)c2)nc(NCCCOC(C)C)n1`, the inhibition was 1.37%.

Turning to `Nc1nc(N)c2c(ccc3c2ccn3Cc2cccc3ccccc23)n1`, the inhibition worked out at 96%.

As for `CCCCNCc1ccc(-c2nc(CN(CCCn3ccnc3)C(=O)Nc3ccc(CC)cc3)cs2)cc1`, the inhibition turned out to be 6.29%.

Consider `CN(CCN(C)C(=O)NCc1ccccc1)C(=O)NCc1ccccc1`, for which the inhibition is 3.69%.

As for `CCCCCC(C)c1cc(O)c2c(c1)OC(C)(C)C=C2C1=CCN(Cc2ccccc2)CC1` (stereo not given), the inhibition worked out at 3.53%.

Consider `O=C(/C=C/c1ccc(C(F)(F)F)cc1)NCCCCCN1CCCN(C(=O)Nc2ccc(Cl)cc2)CC1`, for which the inhibition was 4.49%.

For `CN1CCN(Cc2ccc(-c3cccc(-c4nc5ccccc5[nH]4)c3)cc2)CC1`, the inhibition stood at 0.78%.

For `CC(C)(C)c1ccc2[nH]c(-c3ccc(C(=O)NC4CCN(Cc5ccccc5)CC4)s3)nc2c1`, the inhibition was 2.69%.

On to `O=C(Nc1cccc(OC2CCN(Cc3ccc(F)cc3)CC2)c1)c1ccc(C(F)(F)F)cc1`, for which the inhibition is 0.67%.

On to `CS(=O)(=O)N1CC2(CCN(CCC(NC(=O)/C=C/c3ccccc3)c3ccc(Cl)c(Cl)c3)CC2)c2ccccc21` (stereo not given), for which the inhibition was determined as 0.3%.

As for `CC(C)(C)c1ccccc1OCCCON1C(=N)N=C(N)NC1(C)C`, the inhibition was determined as 59.3%.

`Cc1cccc2nc(-c3ccc(-c4ccc(CNCc5cccc(N)c5)cc4)cc3)[nH]c12`: the inhibition is 30.9%.

Turning to `CCCCN(Cc1cc(Cl)c(OCC)c(OC)c1)c1ccc(C(O)(C(F)(F)F)C(F)(F)F)cc1`, the inhibition is -0.97%.

Regarding `CCc1c(CCNCCCCCCNCc2ccc3c(c2CC)OCO3)ccc(OC)c1OC`, the inhibition turned out to be 0.77%.
